A short description of assay [1]: qHTS Assay for Lipid Storage Modulators (AID 1519; calls by dose curve; as to activity change, negative = inhibition: % is scaled to controls: 0 for no effect and ±100 for the full control effect). Particulars: Drosophila S3 cells, BODIPY lipid droplet/cell ratio, laser cytometry, cells loaded with oleic acid. In a few lines:
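Cells seeded at 5,000 per well were treated with compounds over a concentration series and loaded with oleic acid (400 uM, as added). Lipid droplet fluorescence (488 nm excitation, 500-530 nm channel) was read by laser-scanning cytometry and normalized to 20 uM Triacsin C.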
(In general: Quantitative high-throughput screening tests each substance at several concentrations.)

Assay [2] addresses alpha-glucosidase (Oryza sativa, rice) (UniProt Q653V4). The assay is described as follows: Counterscreen for Glucocerebrosidase Inhibitors: qHTS Assay for Rice alpha-Glucosidase at pH 5.0 (AID 997).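 Also: 0% = full activity with enzyme and -100% = basal without enzyme.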 As to conditions: rice alpha-glucosidase enzyme activity; series mostly up to 76.9 µM. In a few lines:
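Rice alpha-glucosidase (4 nM final) with 400 uM 4-methylumbelliferyl-alpha-D-glucopyranoside in citrate buffer pH 5.0, 20 min at room temperature, stopped at pH 10; fluorescence 365/440 nm, compounds 0.7 nM–77 uM, AC50 from Hill fits.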

The target of assay [3] is DNA repair nuclease/redox regulator APEX1 (Homo sapiens) (UniProt P27695). The assay is described as follows: qHTS Validation Assay for Inhibitors of the Human Apurinic/apyrimidinic Endonuclease 1 (APE1) (AID 1705;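 also: TAMRA fluorescence gain over two minutes as APE1 cuts a quenched THF abasic duplex; % is scaled to controls: 0 for no effect and ±100 for the full control effect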). As to conditions: purified APE1 endonuclease activity, fluorescence, titration; series mostly up to 57.1 µM. In short, it runs like this:
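Read-out: TAMRA fluorescence (525 nm ex, 598 nm em) from cleavage of a quenched THF abasic-site duplex, 50 nM final; activity taken as intensity change between third and first of three reads 60 s apart.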

Assay [4] is described as follows: Counterscreen for APE1 Inhibitors: Fluorescent Dye Displacement Validation Assay (AID 1707).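 Also: plate controls were ThO with dsDNA and no compound for no effect and ThO without dsDNA for full effect.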 Particulars: fluorescent dye displacement from DNA; series mostly up to 57.1 µM. In a few lines: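 Thiazole Orange (250 nM) bound to 50 nM TAMRA-labelled dsDNA with tetrahydrofuran abasic site; displacement by DNA-binding compounds lowers fluorescence. Buffer 50 mM Tris-HCl pH 7.5, 50 mM NaCl, 2 mM MgCl2, 0.01% Tween-20; endpoint read at 480/540 nm.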
(The purpose of a counterscreen is to sort out artefacts and off-target activity.)

The target of assay [5] is Endonuclease 4 (Escherichia coli (strain K12)) (UniProt P0A6C1). The assay can be described thus: Counterscreen for APE1 Inhibitors: qHTS Validation Assay for Inhibitors of Endonuclease IV (AID 1708). Also: % is scaled to controls: 0 for no effect and ±100 for the full control effect. Particulars: E. coli endonuclease IV, DNA cleavage fluorescence; series mostly up to 57.1 µM. In a few lines:
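Enzymatic AP-site incision assay using a double-stranded THF substrate labelled with TAMRA and BHQ-2; released fluorescence signals activity. Enzyme 2 nM, substrate 50 nM, 15 min compound preincubation.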

The nature of assay [6]: qHTS for differential inhibitors of proliferation of Plasmodium falciparum line 7G8 (AID 1815).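 Also: parasite growth measured after three days of incubation.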 Also: potency is read from the fitted curve at half-maximal effect.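 As to activity change, negative = inhibition: plate controls were vehicle wells for no effect and reference inhibitor wells for full effect.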 Particulars: Plasmodium falciparum 7G8 proliferation inhibition; series mostly up to 28.7 µM.
Assay [7] in a line: qHTS for differential inhibitors of proliferation of Plasmodium falciparum line GB4 (AID 1816).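 Also: parasite growth measured after 72 h incubation.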 Also: potency is read from the fitted curve at half-maximal effect.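 As to activity change, negative = inhibition: 0% = vehicle DMSO and -100% = reference inhibitor.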 Particulars: Potency: Plasmodium falciparum GB4 proliferation inhibition; series mostly up to 28.7 µM.
The nature of assay [8]: Cell Viability - LYMP1-002 - Assay at 24 hr (AID 993). Also: % is scaled to controls: 0 for no effect and ±100 for the full control effect. As to conditions: LYMP1-002 lymphoblastoid cells viability; series mostly up to 92.2 µM. In short, it runs like this:
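Human lymphoblastoid LYMP1-002 cells, 2500/well in complete medium, were treated with compounds for 24 h at 37 C; intracellular ATP was read by CellTiter-Glo luminescence. AC50 values came from Hill-equation fits of qHTS concentration-response data.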

Assay [9] is described as follows: Cell Viability - LYMP1-002 - Assay at 40 hr (AID 994).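 Also: 0% = DMSO only and full inhibition = 92 µM tetraoctylammonium bromide; nearly all actives have a fitted effect of over 60% in size.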 Particulars: LYMP1-002 lymphoblastoid cell viability; series mostly up to 92.2 µM. In a few lines: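 Human lymphoblastoid cells, 2500/well in complete medium, were preincubated 5 hr at 37 C, then exposed to compounds for 40 hr at 37 C. Intracellular ATP was read by CellTiter-Glo luminescence after 30 min at room temperature; AC50 from Hill-equation fits.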

[10] abbreviates: measured here: cell count channel max response.
Where [11] appears, read: measured here: lipid channel max response.

Experimental findings from PubChem BioAssay (NCATS) are described below.

Where “and” joins values, the source holds several entries; their conditions need not be identical. Identical values can stand only once. Results filed as inconclusive are left out. Calls of active or inactive are those of the source. Unless noted, calls follow the shape of the dose curve; as a rule, active = well fitted curve in the direction sought with a large enough effect; inconclusive = small, poorly fitted or top-dose-only effect, or another doubt; inactive = no such curve, though single readings can be large; an effect the other way counts as inactive or inconclusive.

DNA repair nuclease/redox regulator APEX1 (Homo sapiens), sequence (P27695 whole entry, looked up): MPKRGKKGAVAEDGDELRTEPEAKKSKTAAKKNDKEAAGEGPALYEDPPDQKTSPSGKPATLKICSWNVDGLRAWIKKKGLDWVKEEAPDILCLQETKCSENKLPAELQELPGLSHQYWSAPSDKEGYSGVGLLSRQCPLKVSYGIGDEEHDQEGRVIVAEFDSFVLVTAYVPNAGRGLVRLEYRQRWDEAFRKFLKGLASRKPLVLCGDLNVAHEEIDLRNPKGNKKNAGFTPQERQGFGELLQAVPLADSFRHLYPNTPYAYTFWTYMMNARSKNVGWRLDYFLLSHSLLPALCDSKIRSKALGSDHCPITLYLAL

Turning to `Nc1cc(C(Cl)=C(Cl)Cl)c(S(N)(=O)=O)cc1S(N)(=O)=O`, the activity change, negative = inhibition in assay [1] (at 25.7 µM (top of the series)) was -3.67% (inactive); in [1] (at 57.5 µM (top of the series)), 2.69% (inactive). In addition, the max response in [1] (setting [10]) is 6.94% and 7.19%; in assay [1] (setting [11]), 2.6% and 13.2%.

Turning to `CN1C(C(=O)Nc2ccccn2)=C(O)c2sccc2S1(=O)=O`, the activity change, negative = inhibition in [1] (at 25.7 µM (top of the series)) is -0.44% (inactive). Moreover, the figures for the max response in assay [1] (setting [10]) and in assay [1] (setting [11]) were -5.92% and -4.62%, respectively.

Turning to `COc1cc(OC)c(C(=O)CCCN2CCCC2)c(OC)c1`, the activity change, negative = inhibition in assay [1] (at 25.7 µM (top of the series)) was -0.942% (inactive). Further, the max response in [1] (setting [10]) is -9.33%; in assay [1] (setting [11]) it was -9.82%.

As for `CNC[C@H](O)c1ccc(O)c(O)c1`, the result in assay [2] and in assay [5] was inactive. Also, the Potency entry in [3] and in [4] was “inactive” each time.

Regarding `CN1CCC(=C2c3ccccc3CCc3sccc32)CC1`, the activity change, negative = inhibition in assay [1] (at 25.7 µM (top of the series)) was -0.622% (inactive); in assay [1] (at 57.5 µM (top of the series)), 3.6% (inactive). For the same molecule, the max response in assay [1] (setting [10]) is -11.4% and -0.631%; in assay [1] (setting [11]) it was -11.1% and 14.8%.

`O=C(O)c1cccnc1Nc1cccc(C(F)(F)F)c1`: the result in assay [2] and in assay [5] was inactive. Moreover, the values for the activity change, negative = inhibition in assay [1] (at 25.7 µM (top of the series)) and in assay [1] (at 57.5 µM (top of the series)) were 2.12% (inactive) and 2.96% (inactive), respectively. The max response in assay [1] (setting [10]) was -6.57% and 55.9%; in [1] (setting [11]), -3.91% and 60.1%. Also, the Potency result in [3], in assay [4], in [6] and in [7] was “inactive” in each case.

Consider `NC(=NCc1ccccc1)NC(=O)c1nc(Cl)c(N)nc1N`, for which the result in assay [2] and in assay [5] was inactive. Further, the activity change, negative = inhibition in [1] (at 25.7 µM (top of the series)) is 0.817% (inactive); in assay [1] (at 57.5 µM (top of the series)), 2.33% (inactive). For the same molecule, the max response in assay [1] (setting [10]) was -4.7% and 21.8%; in assay [1] (setting [11]), -4.9% and 26.9%. The Potency entry in assay [3] and in assay [4] was “inactive” throughout. The results for the Potency in [6] and in assay [7] were 2 µM (active) and 3.16 µM (active), respectively.

For the molecule `Cc1c(OCC(F)(F)F)ccnc1CS(=O)c1nc2ccccc2[nH]1` (stereo not given), the molecule was called inactive in assay [2] and in assay [5]. Further, the figures for the activity change, negative = inhibition in assay [1] (at 25.7 µM (top of the series)) and in [1] (at 57.5 µM (top of the series)) were -2.59% (inactive) and 0.201% (inactive), respectively. Further, the max response was -16.9% and 6.05% in [1] (setting [10]); -17.5% and 9.62% in [1] (setting [11]). The Potency result in assay [3] and in assay [4] was “inactive” in each case.

In the case of `Nc1ccc(S(N)(=O)=O)cc1`, the Potency result in assay [8] and in assay [9] was “inactive” each time. The activity change, negative = inhibition in assay [1] (at 25.7 µM (top of the series)) was 0.244% (inactive); in assay [1] (at 57.5 µM (top of the series)), 10.7% (inactive). Besides, the max response in assay [1] (setting [10]) is -10.4% and 15.9%; in [1] (setting [11]), -9.48% and 32.6%.

Turning to `CCCCC(CC)COC(=O)C(C#N)=C(c1ccccc1)c1ccccc1` (stereo not given), the Potency result in assay [8] and in [9] was “inactive” each time.

Take `CC(=O)Nc1ccc(O)cc1`: the Potency entry in assay [8] and in [9] was “inactive” each time. In addition, the activity change, negative = inhibition in assay [1] (at 25.7 µM (top of the series)) was -2.03% (inactive); in [1] (at 57.5 µM (top of the series)), -1.72% (inactive) and 6.64% (inactive). Further, the max response in assay [1] (setting [10]) is -12.5% and -9.7% and 2.35%; in assay [1] (setting [11]), -12.8% and -10.2% and 7.7%.

Regarding `NCCCCNCCCN`, the molecule was called inactive in [2] and in [5]. Further, the activity change, negative = inhibition in assay [1] (at 57.5 µM (top of the series)) is 0.755% (inactive). In addition, the max response in [1] (setting [10]) came to 7.14%; in assay [1] (setting [11]) it was 8.54%. In addition, the Potency entry in assay [3], in assay [4], in assay [6] and in [7] was “inactive” in each case.

`CCN(CC)C(=S)SSC(=S)N(CC)CC`: the result in assay [2] and in assay [5] was inactive. The activity change, negative = inhibition in assay [1] (at 25.7 µM (top of the series)) is -3.33% (inactive). Further, the max response in assay [1] (setting [10]) is -15.7%; in assay [1] (setting [11]), -17%. Further, the Potency result in [3] and in assay [4] was “inactive” in each case. The Potency in assay [7] was 5.01 µM (active).

For `NS(=O)(=O)c1cc(C(=O)O)c(NCc2ccco2)cc1Cl`, the Potency entry in assay [8] and in assay [9] was “inactive” in each case. In addition, the activity change, negative = inhibition in [1] (at 25.7 µM (top of the series)) was 1.95% (inactive). The max response was -6.97% in assay [1] (setting [10]) and -4.2% in assay [1] (setting [11]).

Turning to `O=C(c1ccccc1)c1ccc2n1CCC2C(=O)O` (stereo not given), the activity change, negative = inhibition in [1] (at 57.5 µM (top of the series)) was 6.17% (inactive). Also, the max response worked out at 4.19% in [1] (setting [10]) and 13.3% in [1] (setting [11]). The Potency entry in [3], in [4], in [6] and in assay [7] was “inactive” in each case. Besides, the call in assay [5] was inactive.

For `CS(=O)(=O)OCCCCOS(C)(=O)=O`, the Potency result in [8] and in assay [9] was “inactive” each time. The activity change, negative = inhibition in assay [1] (at 57.5 µM (top of the series)) is 1.02% (inactive). The figures for the max response in assay [1] (setting [10]) and in [1] (setting [11]) were 2.98% and 11.4%, respectively.
